Results filed as inconclusive are left out. Calls of active or inactive are those of the source. Unless noted, calls come from the whole dose curve; as a rule, active = well fitted curve in the direction sought with a large enough effect; inconclusive = small, poorly fitted or top-dose-only effect, or another doubt; inactive = no such curve, though single readings can be large; an effect the other way counts as inactive or inconclusive.

Assay [1] can be described thus: High-throughput drug toxicity screening in the BPDCN cell line Gen2.2 (AID 1224824; call rule not given here;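 note: cells exposed to compounds for 48 h before reading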). To be noted: Gen2.2 BPDCN cells; at 45.8 µM (top of the series) unless noted. A digest of the protocol: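 CellTiter-Glo luminescence after 48 h compound exposure of Gen2.2 cells; percent activity set with DMSO as 100% and bortezomib (9.2 uM final) as 0%. Cells seeded at 500 per well, RPMI + 10% FBS, 37 °C.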

The nature of assay [2]: High-throughput drug toxicity screening in the BPDCN cell line Cal-1 (AID 1224825; call rule not given here). To be noted: Cal-1 BPDCN cell viability, qHTS; at 45.8 µM (top of the series) unless noted. A digest of the protocol: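 Cal-1 cells, 500 per well in phenol-red-free RPMI with 10% FBS, exposed to compounds for 48 hours at 37C, 5% CO2. Viability read by CellTiter-Glo luminescence; percent activity normalized to DMSO (100%) and 9.2 uM bortezomib final (0%).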

Assay [3] is described as follows: qHTS assay for measurement of the activity of small molecule inhibitors on Zika virus induced Caspase-3 activity in human iPSC derived neural progenitor cells (hNPCs) (AID 1224857). Note: % of control where 0% means no effect; nearly all actives have a fitted effect of over 65% in size. A digest of the protocol: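 Human iPSC-derived neural progenitor cells pretreated 1 hr with compounds, then infected with Zika virus (2 FFU/cell) for 6 hours at 37 C. Caspase-3/7 measured by Caspase-Glo luminescence; % inhibition calculated from induction scaled to uninfected (0%) and infected (100%) wells.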
(Quantitative high-throughput screening tests each substance at several concentrations.)

A short description of assay [4]: qHTS assay for measurement of the activity of small molecule inhibitors on Zika virus induced Caspase-3 activity in human astrocytoma cells (AID 1224859).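 Note: plate controls were ZIKV-infected untreated cells for no effect and uninfected cells for full effect.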 A digest of the protocol:
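SNB-19 astrocytoma cells, 250/well, pretreated 1 h with compounds, then Zika virus at 2 FFU/cell for 6 h at 37 C; Caspase-Glo 3/7 luminescence after 30 min; percent inhibition normalised to uninfected and infected controls.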

Assay [5] in a line: qHTS Screen of the MIPE 4.0 Collection Against Ewings Sarcoma (RDES) (AID 1259252). Note: nearly all actives have a fitted effect of over 35% in size. Note: potency is the fitted concentration of half-maximal effect. A digest of the protocol:
(§1)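 Dose series incubated 48 h with cells in RPMI plus 5% FBS, glutamine and penicillin/streptomycin; cell viability then quantified via CellTiter-Glo.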

Assay [6] in a line: qHTS Screen of the MIPE 4.0 Collection Against Ewings Sarcoma (TC32) (AID 1259256). Note: nearly all actives have a fitted effect of over 45% in size. Note: potency is the fitted concentration of half-maximal effect. A digest of the protocol:
as §1

A short description of assay [7]: qHTS assay to identify small molecule inhibitors of chordoma cells - UCH-1 (AID 1259355). Note: % is set by controls: 0 for no effect and ±100 for the full control effect; nearly all actives have a fitted effect of over 55% in size. A digest of the protocol:
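Cells (800/well) were seeded and left overnight at 37 C, 5% CO2, then treated with drugs at 15 concentrations plus a combination mix of auranofin, camptothecin, doxorubicin, rubitecan and topotecan. Viability after 48hr was read by CellTiter-Glo luminescence.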

Assay [8] is described as follows: qHTS assay to identify small molecule inhibitors of chordoma cells - UCH-2 (AID 1259356). Note: % is set by controls: 0 for no effect and ±100 for the full control effect.
Assay [9] in a line: qHTS profiling of the MIPE4 collection as inhibitors of Plasmodium falciparum (DD2) proliferation (AID 743345; call rule not given here). To be noted: P. falciparum Dd2 in erythrocytes, SYBR Green DNA, 72 h; at 28.5 µM (top of the series) unless noted. A digest of the protocol:
(§2)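 Erythrocytes infected with P. falciparum (0.3% parasitemia, 2.5% hematocrit) incubated with compounds 72 h at 37 C, 5% CO2. Lysis with saponin/Triton buffer containing SYBR Green I, overnight at room temperature in the dark; DNA fluorescence (485/535 nm) normalised to 0.29 uM artemisinin and DMSO.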

A short description of assay [10]: qHTS profiling of the MIPE4 collection as inhibitors of Plasmodium falciparum (DD2) proliferation (Rep 2) (AID 743346; call rule not given here). To be noted: P. falciparum Dd2 in erythrocytes, SYBR Green DNA, 72 h; at 28.5 µM (top of the series) unless noted. A digest of the protocol: as §2
A short description of assay [11]: qHTS profiling of the MIPE4 collection as inhibitors of Plasmodium falciparum (HB3) proliferation (AID 743347; call rule not given here;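 note: plate controls were DMSO vehicle wells for no effect and artemisinin wells for full effect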). The note with it: P. falciparum HB3 in erythrocytes, SYBR Green DNA, 72 h; at 28.5 µM (top of the series) unless noted. A digest of the protocol:
as §2

Assay [12] can be described thus: qHTS Screen of the MIPE 4.0 Collection Against Ewings Sarcoma (TC71) (AID 1259253). Note: nearly all actives have a fitted effect of over 40% in size. Note: potency is the fitted concentration of half-maximal effect. A digest of the protocol: as §1
The nature of assay [13]: qHTS Screen of the MIPE 4.0 Collection Against Ewings Sarcoma (EW8) (AID 1259255).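 For viability: 100% = DMSO-treated cells and 0% = medium-only wells without cells.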 Note: nearly all actives have a fitted effect of over 35% in size. Note: potency is the fitted concentration of half-maximal effect. A digest of the protocol: as §1
A short description of assay [14]: Identifying Small Molecule Inhibitors of Pancreatic Cancer Stem Cells (A2780, Spheroid) (AID 1259357).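 Note: spheroids pre-formed over 14 days in stem cell medium on hydrogel; potency is the fitted concentration of half-maximal effect; compound exposure lasted 48 h before the ATP luminescence read.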 The note with it: A2780 spheroid viability. A digest of the protocol:
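Spheroids grown 14 days in stem cell media on nonadherent hydrogel before screening; cells attached 4 h, then compound exposure 48 h at 37C, 5% CO2. CellTiter-Glo luminescence normalized to DMSO (no inhibition) and no-cell wells (full inhibition).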

Assay [15] can be described thus: Identifying Small Molecule Inhibitors of Pancreatic Cancer Stem Cells (SN12C, Adherent) (AID 1259358).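 Note: potency is the fitted concentration of half-maximal effect; cell survival measured after 48 h of compound exposure.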 A digest of the protocol:
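Endpoint: ATP-based luminescence, 48 h drug exposure. Bortezomib at 9.2 uM final as full-kill control; DMSO vehicle as negative control; activity normalized between vehicle and cell-free wells.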

Assay [16] in a line: Identifying Small Molecule Inhibitors of Pancreatic Cancer Stem Cells (Panc1, Spheroid) (AID 1259359).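 Note: potency is the fitted concentration of half-maximal effect; compound exposure lasted 48 h before reading.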 To be noted: Panc1 spheroid cancer stem cell viability. A digest of the protocol: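 After a 4 h attachment period, compounds were pinned into wells and cultures held 48 h under standard incubator conditions. Viability was then measured as CellTiter-Glo luminescence following 10 min at room temperature.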

Assay [17] can be described thus: Identifying Small Molecule Inhibitors of Pancreatic Cancer Stem Cells (Panc1, Adherent) (AID 1259362). Note: potency is the fitted concentration of half-maximal effect. To be noted: Potency: viability. A digest of the protocol:
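Pre-formed 14-day tumor spheroids or adherent cells dosed and incubated 48 h, 37C, 5% CO2. Viability assessed by CellTiter-Glo.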

With `CC(C(=O)O)c1cccc(C(=O)c2ccccc2)c1` (stereo not drawn), in [1], the cell viability, % of control (lower = more cytotoxic) worked out at 152%. The viability (% of control) in assay [2] amounted to 103%. The Potency entry in assay [3], in assay [4] and in [7] was “inactive” throughout. Also, the figures for the Potency in [5] and in [6] were 7.43 µM (active) and 14.8 µM (active), respectively. Further, the outcome in assay [8] was inactive.

On to `COc1cc2nc(N3CCN(C(=O)C4COc5ccccc5O4)CC3)nc(N)c2cc1OC` (stereo not drawn), for which, in [9], the parasite growth remaining, % of DMSO control (lower = more inhibition) was 9.25%. The parasite growth, % of control (lower = inhibition) in [10] was found to be 11.1%. Besides, the growth, % of control in [11] was found to be 2.34%. Besides, the cell viability, % of control (lower = more cytotoxic) in assay [1] is 14.1%. Moreover, the viability (% of control) in assay [2] is 8.05%. The Potency entry in assay [3], in assay [4], in assay [5] and in [7] was “inactive” in each case. Moreover, in [12], the Potency is 16.6 µM (active). For the same compound, the call in assay [8] was inactive.

`CN1CCN(C2=Nc3cc(Cl)ccc3Nc3ccccc32)CC1`: the cell viability, % of control (lower = more cytotoxic) in assay [1] was determined as 121%. Also, the viability (% of control) in [2] is 83.1%. The Potency result in assay [3], in [4] and in assay [5] was “inactive” throughout. The compound was classed as inactive in assay [8].

On to `CC(C)C(=O)Nc1ccc([N+](=O)[O-])c(C(F)(F)F)c1`, for which the cell viability, % of control (lower = more cytotoxic) in [1] stood at 58%. In addition, the viability (% of control) in [2] worked out at 5.71%. For the same compound, the Potency entry in assay [3], in assay [4] and in assay [7] was “inactive” in each case. Besides, the Potency was 10.5 µM (active) in [12], 13.2 µM (active) in [13] and 13.2 µM (active) in assay [6]. Further, in assay [8], the result was inactive.

With `CC[N+](CC)(CC)CCOc1cccc(OCC[N+](CC)(CC)CC)c1OCC[N+](CC)(CC)CC`, in [9], the parasite growth remaining, % of DMSO control (lower = more inhibition) worked out at 104%. For the same compound, the cell viability, % of control (lower = more cytotoxic) in [1] came out at 124%. Also, the viability (% of control) in [2] is 111%. In addition, the Potency entry in assay [3], in assay [4], in [12], in assay [13], in [6] and in assay [7] was “inactive” throughout. Besides, the compound was called inactive in assay [8].

With `CN1CCN2c3ccccc3Cc3ccccc3C2C1` (stereo not drawn), the parasite growth remaining, % of DMSO control (lower = more inhibition) in assay [9] stood at 60.5%. Besides, in assay [11], the growth, % of control turned out to be 99.7%. The cell viability, % of control (lower = more cytotoxic) in assay [1] came to 83.4%. Also, in assay [2], the viability (% of control) turned out to be 91.5%. In addition, the Potency result in assay [3], in assay [4] and in [7] was “inactive” in each case. For the same compound, the Potency was 20.9 µM (active) in [5] and 16.6 µM (active) in [12]. Moreover, in assay [8], the outcome was inactive.

Turning to `CS(=O)(=O)CCNCc1ccc(-c2ccc3ncnc(Nc4ccc(OCc5cccc(F)c5)c(Cl)c4)c3c2)o1`, the parasite growth remaining, % of DMSO control (lower = more inhibition) in [9] is 7.86%. In addition, in assay [11], the growth, % of control is 13%. Further, the cell viability, % of control (lower = more cytotoxic) in assay [1] was found to be 4.7%. Further, the viability (% of control) in assay [2] was determined as 2.82%. Besides, the Potency result in [3], in [4] and in [7] was “inactive” in each case. In addition, the Potency in [5] was 0.59 µM (active); in [12], 2 µM (active); in [13], 8.33 µM (active); in [6], 13.2 µM (active); in [14], 16.6 µM (active); in assay [15], 0.418 µM (active). In addition, the values for the Potency in assay [16] and in assay [17] were 37.2 µM (active) and 20.9 µM (active), respectively. In assay [8], the result was inactive.

Regarding `CN(C)CCCN1c2ccccc2CCc2ccc(Cl)cc21`, the parasite growth remaining, % of DMSO control (lower = more inhibition) in assay [9] was found to be 12%. The compound also gave a parasite growth, % of control (lower = inhibition) in assay [10] of 24.6%. Besides, the growth, % of control in assay [11] amounted to 21.5%. Further, the cell viability, % of control (lower = more cytotoxic) in [1] is 29.4%. Also, the viability (% of control) in assay [2] amounted to 11.8%. Moreover, the Potency result in assay [3] and in assay [4] was “inactive” throughout. The Potency in assay [12] was 0.743 µM (active); in assay [13] it was 2.96 µM (active); in assay [6] it was 2.96 µM (active). Besides, the result in [8] was inactive.

On to `Cc1ccccc1N1C(=O)c2cc(S(N)(=O)=O)c(Cl)cc2NC1C` (stereo not drawn), for which the parasite growth remaining, % of DMSO control (lower = more inhibition) in [9] was 51%. For the same compound, the growth, % of control in [11] is 72.5%. Moreover, in [1], the cell viability, % of control (lower = more cytotoxic) was 73.5%. Moreover, the viability (% of control) in assay [2] was 108%. Also, the Potency result in assay [3], in assay [4], in [12], in [13] and in [6] was “inactive” throughout. Moreover, in assay [8], the compound was classed as inactive.

As to `C[C@](N)(Cc1ccc(O)c(O)c1)C(=O)O`, the parasite growth remaining, % of DMSO control (lower = more inhibition) in [9] was 80%. The compound further showed a parasite growth, % of control (lower = inhibition) in [10] of 77.2%. This compound returned a growth, % of control in [11] of 86%. In addition, the cell viability, % of control (lower = more cytotoxic) in [1] came to 46.6%. Besides, in [2], the viability (% of control) stood at 66%. In addition, the Potency result in assay [3], in [4], in [12], in assay [13], in [6] and in [7] was “inactive” throughout. Moreover, in assay [8], the compound was called inactive.

The values are drawn from PubChem BioAssay (NCATS).
